# NPR1 antag – blocks ANP-stimulated signaling of human Npr1 receptor. P16066. HEK293 hNpr1 GloSensor cGMP, ANP-stimulated luminescence. Potency, µM (series often up to 46.3 µM), for the others: at the top dose activity change, negative = inhibition, hits mostly inhibitors. 1.6% of 76,000 active; calls by dose curve; further: on the % scale 0 is the no-effect control and ±100 the full control effect; nearly all actives have a fitted effect of over 60% in size
#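 Compound pre-incubated 30 min at room temperature on GloSensor-loaded HEK293 cells stably carrying hNpr1 and the pGS-40F cGMP biosensor. Stimulation uses hNppA at 0.1 nM final; luminescence is taken at baseline and 20 min post-agonist.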
# GPT2 inhibitor – GPT2 alanine aminotransferase inhibition; Q8TD30; Recombinant GPT2, coupled pyruvate oxidase/HRP Amplex Red fluorescence; Potency, µM (highest dose often 57.7 µM), for the others: at the top dose activity change, negative = inhibition, usual class: inhibitors; 0.25% of 100,000 active; AID 1671188; further: on the % scale 0 is the no-effect control and ±100 the full control effect; nearly all actives have a fitted effect of over 60% in size
# Target sequence (Q8TD30 whole entry, looked up): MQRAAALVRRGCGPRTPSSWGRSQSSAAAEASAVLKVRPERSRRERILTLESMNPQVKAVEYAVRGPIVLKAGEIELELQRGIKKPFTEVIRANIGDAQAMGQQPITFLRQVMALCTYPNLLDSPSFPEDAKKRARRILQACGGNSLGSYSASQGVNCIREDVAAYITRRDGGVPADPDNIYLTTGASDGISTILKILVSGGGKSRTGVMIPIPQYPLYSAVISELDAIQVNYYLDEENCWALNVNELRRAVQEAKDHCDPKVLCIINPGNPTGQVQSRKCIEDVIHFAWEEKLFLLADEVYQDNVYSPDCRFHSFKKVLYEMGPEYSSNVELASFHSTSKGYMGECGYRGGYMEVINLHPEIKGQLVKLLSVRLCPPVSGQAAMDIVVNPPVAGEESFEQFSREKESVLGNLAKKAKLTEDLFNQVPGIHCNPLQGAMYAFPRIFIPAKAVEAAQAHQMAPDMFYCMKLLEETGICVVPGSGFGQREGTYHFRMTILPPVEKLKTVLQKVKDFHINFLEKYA
#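 Recombinant GPT2 (10ng/uL) with 250uM a-KG and 2mM L-alanine, 30 min at room temperature, in HEPES pH 7.5 buffer. Pyruvate detected by pyruvate oxidase/HRP/Amplex Red fluorescence after 30 min in the dark; AOA (50uM) as positive control.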
# HEK cytotox – HEK 293 cell cytotoxicity. HEK 293 viability, ATP luminescence (CellTiter-Glo), 48-72 h. Potency, µM (highest dose often 115 µM), for inactives: at the highest dose activity change, negative = cytotoxicity, usual class: inhibitors. 6.6% of 94,000 active. AID 1345083; further: on the % scale 0 is the no-effect control and ±100 the full control effect; nearly all actives have a fitted effect of over 60% in size
#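 Luminescence from cellular ATP, measured with CellTiter-Glo, indicates HEK 293 viability. Cells plated at 250 cells/well are treated with compound for 48 or 72 hr at 37 degree Celsius before reagent addition.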
# 3T3 cytotox – NIH 3T3 cell cytotoxicity. NIH 3T3 viability, CellTiter-Glo ATP luminescence, 48-72 h. Potency, µM (highest dose often 96.7 µM), without a hit: at the highest dose activity change, negative = cytotoxicity, hits mostly inhibitors. 4.3% of 94,000 active; further: on the % scale 0 is the no-effect control and ±100 the full control effect; nearly all actives have a fitted effect of over 55% in size
#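 Cytotoxicity is measured as loss of cellular ATP: NIH 3T3 cells (400/well) are exposed to compound for 48 or 72 hr at 37 °C, then CellTiter-Glo luminescence is imaged after 10 min at room temperature.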
# FLuc inh-1 – blocks purified firefly luciferase enzyme activity. purified P. pyralis luciferase, luminescence, biochemical. AID 1347043. 2.5% of 76,000 active. Potency, µM (titrated, usually from 115 µM), hits mostly inhibitors. P08659; further: on the % scale 0 is the no-effect control and ±100 the full control effect; nearly all actives have a fitted effect of over 65% in size
#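 Purified P. pyralis luciferase (10nM final) in 50mM Tris acetate pH 7.5, 10mM Mg acetate, 0.01% Tween-20, 0.05% BSA with 10uM D-luciferin and 10uM ATP. Compounds titrated qHTS. Luminescence imaged on CCD.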
# FLuc SDR no ATP – stabilizes firefly luciferase without ATP | 7.8% of 1,300 active | shares compounds with FLuc inh-1 | Potency, µM (top dose mostly 32.7 µM), inactives show at the top dose activation (signal gain), usual class: activators | Purified FLuc-C-HiBiT, Nano-Glo HiBiT luminescence, no ATP; further: nearly all actives have a fitted effect of over 55% in size
# FLuc SDR ATP – stabilizes firefly luciferase with ATP present; shares compounds with FLuc inh-1; purified FLuc-C-HiBiT + ATP, HiBiT complementation luminescence; Potency, µM (top dose mostly 32.7 µM), inactives show at the highest dose activation (gain of signal), most hits filed as activators; 8.7% of 1,300 active;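 further: signal reports ligand binding via conformational change of the enzyme rather than luciferase catalysis; % of control where 0% means no effect; nearly all actives have a fitted effect of over 55% in size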
# FLuc inh-2 – blocks firefly luciferase enzymatic activity; shares compounds with FLuc inh-1; purified FLuc-C-HiBiT enzyme, luciferin luminescence; Potency, µM (titrated, usually from 32.7 µM), for inactives: top-dose activity change, negative = inhibition, actives largely listed as inhibitors; 42% of 1,300 active; AID 1963320; further: on the % scale 0 is the no-effect control and ±100 the full control effect; nearly all actives have a fitted effect of over 70% in size
# * hit, by the source's call; i = inactive; ? = inconclusive; . = not tested or not shown; [ ] = remark or other dose. Most compounds without a hit are left out; they make up all but 10% or so of the library. Unless noted, the call rests on the fitted dose curve; in most records, active means well fitted curve in the direction sought with a large enough effect; inconclusive means small, poorly fitted or top-dose-only effect, or another doubt; inactive means no such curve, though single readings can be large; an effect the other way counts as inactive or inconclusive. Potency means the concentration at half of the fitted maximal effect.
SMILES,NPR1 antag,GPT2 inhibitor,HEK cytotox,3T3 cytotox,FLuc inh-1,FLuc SDR no ATP,FLuc SDR ATP,FLuc inh-2
CCN1CCN(C(=O)c2cc3n(n2)CC(c2ccc(Br)cc2)OC3)CC1 (stereo not given),-25.4%,-34.0%,?,?,i,.,.,.
COc1cc(-c2nc(-c3c(C)noc3C)cc3c2cc(C)n3C)ccn1,-1.0%[70.6 µM],-3.7%[88.5 µM],?,?,i,.,.,.
Cc1ccc(NC(=O)C2CCN(C(=O)c3ncn4c3COC(c3ccccc3)C4)CC2)cc1 (stereo not given),-23.1%,i,9.0%,-9.4%,2µM*,11.6%,1.57µM*,1.76µM*
Cc1cn2nc(C(=O)NCCc3ccccc3)cc2c(=O)[nH]1,-21.3%,-2.4%,-1.9%,3.7%,10µM*,?,?,?
Cc1ccccc1N1CCN(C(=O)c2cc3n(n2)CC(c2ccc(Cl)cc2)OC3)CC1 (stereo not given),?,-33.3%,?,?,i,.,.,.
CC1(NC(=O)C2CC2)CN(Cc2nc(-c3ccccc3OCc3ccccc3)cs2)C1,-14.1%[70.6 µM],1.7%[88.5 µM],79.4µM*,?,7.94µM*,19.0%[49.3 µM],12.8%[49.3 µM],?
CCc1noc(-c2nc(-c3ccc4c(c3)OCO4)no2)n1,-25.9%,i,?,-19.2%,10µM*,25.4%,19.4%,?
CNC(=O)[C@@H]1CN(C(=O)CCc2c[nH]c3ccccc23)C[C@H]1CO,1.8%,i,-7.2%,-9.4%,i,.,.,.
COCCn1ncc(N2CCC(NC(=O)c3ccc(C)cc3C)CC2)cc1=O,-1.6%,i,-4.3%,-8.0%,i,.,.,.
COc1ccc(-c2noc([C@@H]3C[C@H](NS(=O)(=O)c4cccs4)CN3C)n2)cc1,?,3.9%[88.5 µM],?,?,?,.,.,.
CCN1CCN(c2csc3ccc(Cl)cc3c2=O)CC1,.,.,.,.,.,21.1%,15.5%,?
CSc1ccc(/C=C/c2nc3ccccc3n2S(=O)(=O)c2ccc(F)c(C)c2)cc1,.,.,.,.,.,4.95µM*,?,0.7µM*
O=C(Nc1nc2ccccc2s1)c1ccc2c(c1)OCCN(CCC(F)(F)F)C2,?,i,20µM*,?,12.6µM*,13.1%[49.3 µM],10.3%[49.3 µM],?
Clc1ccc(-c2cc3c(cn2)CN(Cc2ccncc2)CCN3)cc1,?,-27.5%[88.5 µM],89.1µM*,?,2.24µM*,31.0%[49.3 µM],?,16.1µM*
COCCN1C(=O)CCc2cc(NC(=O)c3ccccc3C)ccc21,0.4%,-7.7%,-8.5%,-13.3%,i,.,.,.
N#Cc1cccnc1-c1ccc(C(=O)N2CCC(N[S+](=O)([O-])c3cccc(C(F)(F)F)c3)CC2)cc1,.,-18.2%,?,?,.,.,.,.
CC1CCC(NC(=O)C2CCN(C(=O)c3ncn4c3COC(c3ccccc3)C4)CC2)CC1 (stereo not given),0.0%,i,3.6%,i,2.82µM*,11.8%,3.13µM*,2.48µM*
CCc1ccccc1NC(=O)CC1CCN(c2ccnc(OC)n2)CC1,?,?,?,?,i,.,.,.
COc1cccc(-c2noc(Nc3ccc(OC)c(OC)c3)n2)c1,?,-5.4%,?,?,2µM*,?,18.6%,3.94µM*
CCc1ccc(NC(=O)C2CCN(C(=O)c3ncn4c3COC(c3ccccc3)C4)CC2)cc1 (stereo not given),-16.6%,3.1%,?,-27.4%,5.01µM*,12.5%,?,3.94µM*
COc1ccc(NC(=O)Nc2ccc(C)n(CC(=O)N3CCCC(C)C3)c2=O)cc1 (stereo not given),3.5%,4.2%,-16.0%,-28.7%,7.08µM*,?,?,7.85µM*
Cc1cc(-c2cc3c(cn2)CN(Cc2ccccn2)CCN3)ccn1,2.3%[70.6 µM],-1.1%[88.5 µM],?,89.1µM*,14.1µM*,21.3%[49.3 µM],18.6%[49.3 µM],?
CC1CCCN(c2ncnc3c2cnn3-c2cccc(Cl)c2)C1 (stereo not given),.,.,.,.,.,11.1µM*,?,0.785µM*
COc1ccccc1Nc1ccnc(N2CCC(C(=O)NC(C)C)CC2)n1,.,3.8%[88.5 µM],?,?,.,.,.,.
CC(C)c1ccc(NC(=O)O[C@@H]2CO[C@H]3[C@@H]2OC[C@@H]3NS(=O)(=O)Cc2ccccc2)cc1,2.4%,2.6%,?,?,i,.,.,.

# Source: PubChem BioAssay
